# Screen size: about 310,000 compounds; about 14,000 (4.5%) showed an effect of 50% or more. The effect is printed as a negative number. The sample holds strong results, similar compounds and a random draw of the others, so the mix is not that of the screen.
# Target: human ether-à-go-go-related gene (hERG) potassium channel (human, UniProt Q12809)
# Assay: primary screen, population patch clamp on CHO cells stably expressing hERG; higher = less effect of the substance
# 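Further: peak tail current of the secondary pulse compared with the same well before compound.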
# Sequence of human ether-à-go-go-related gene (hERG) potassium channel (Q12809 whole entry, looked up): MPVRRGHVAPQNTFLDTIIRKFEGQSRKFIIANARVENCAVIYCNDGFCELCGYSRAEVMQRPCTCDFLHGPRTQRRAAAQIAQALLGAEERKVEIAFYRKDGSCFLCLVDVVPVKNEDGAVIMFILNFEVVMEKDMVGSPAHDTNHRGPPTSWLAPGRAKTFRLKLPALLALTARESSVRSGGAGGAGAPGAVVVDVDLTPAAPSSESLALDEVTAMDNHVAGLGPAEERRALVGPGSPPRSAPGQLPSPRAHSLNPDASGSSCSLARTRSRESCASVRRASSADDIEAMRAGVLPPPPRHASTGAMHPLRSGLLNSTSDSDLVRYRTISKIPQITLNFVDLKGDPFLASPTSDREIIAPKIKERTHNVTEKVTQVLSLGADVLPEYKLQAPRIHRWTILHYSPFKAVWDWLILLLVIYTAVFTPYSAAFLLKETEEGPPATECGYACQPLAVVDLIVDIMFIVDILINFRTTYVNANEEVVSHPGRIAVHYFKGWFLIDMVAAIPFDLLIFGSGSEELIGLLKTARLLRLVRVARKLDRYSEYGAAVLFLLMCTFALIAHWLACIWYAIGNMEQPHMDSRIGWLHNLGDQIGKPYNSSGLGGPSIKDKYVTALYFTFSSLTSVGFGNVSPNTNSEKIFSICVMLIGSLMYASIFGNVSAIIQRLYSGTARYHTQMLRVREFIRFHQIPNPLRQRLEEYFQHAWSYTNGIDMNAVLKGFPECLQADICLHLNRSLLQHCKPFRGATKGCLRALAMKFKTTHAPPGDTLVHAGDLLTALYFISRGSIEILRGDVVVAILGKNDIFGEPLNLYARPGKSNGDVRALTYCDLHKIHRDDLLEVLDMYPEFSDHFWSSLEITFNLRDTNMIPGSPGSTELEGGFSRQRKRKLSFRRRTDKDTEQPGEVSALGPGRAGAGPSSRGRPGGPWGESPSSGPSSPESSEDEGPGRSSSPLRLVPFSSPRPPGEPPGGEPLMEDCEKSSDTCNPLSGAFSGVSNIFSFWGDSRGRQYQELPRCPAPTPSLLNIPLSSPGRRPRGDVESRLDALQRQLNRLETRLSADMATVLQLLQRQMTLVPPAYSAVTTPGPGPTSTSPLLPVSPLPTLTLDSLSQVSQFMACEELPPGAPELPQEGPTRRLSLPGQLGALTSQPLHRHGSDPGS
row,Structure (SMILES),"hERG current change (%, negative = inhibition) at 10uM"
1,O=C(NNc1ccccc1[N+](=O)[O-])Nc1cccc(Cl)c1,19.3%
2,COc1cccc(N2CCN(C(=O)c3cc4c(OC)c(OC)c(OC)cc4[nH]3)CC2)c1,9.11%
3,OCC[C@@H]1C[C@@H](O)[C@H](O)[C@@]2(Cc3ccccc3CCO2)O1,11%
4,CCc1ccc2c(c1)c(N=NC1=NC(=O)CS1)c(O)n2C,0.556%
5,Fc1ccc(CN2CCC(Cc3ccccc3)CC2)cc1F,2.03%
6,CCC(=O)N1N=C(c2ccccc2)CC1c1ccc([N+](=O)[O-])cc1 (stereo not shown),-53.4%
7,COc1ccc2oc(C(=O)OC(C)C(=O)N3CCC(C)CC3)c(C)c2c1 (stereo not shown),-5.44%
8,Cc1ccc(-n2c(O)c(C=NCc3ccccn3)c3ccccc3c2=O)cc1C,-11.5%
9,CCOC(=O)C1=C[C@]2(CC)CCCN3CCc4c(n1c1ccccc41)[C@@H]32,-91.8%
10,O=C(/C=C/c1ccco1)Nc1cc(Cl)ccc1C(=O)O,-10.3%
11,CN(CC(O)COCc1ccc2c(c1)OCO2)C1CCCCC1.Cl (stereo not shown),-20.6%
12,O=C(CSc1nnc(COc2cccc3ccccc23)o1)N1c2ccccc2CCc2ccccc21,7.68%
13,COc1ccc(-n2nnnc2/C(=C/N(C)C)C(=O)c2ccccc2)cc1,-4.92%
14,CCn1c(SCC(N)=O)nnc1-c1ccco1,3.15%
15,c1ccc(-c2cc(-c3ccccc3)[nH]n2)cc1,12.3%
16,COc1ccc(/C=N/NC(=O)C(=O)Nc2ccccn2)cc1OC,-27.2%
17,Cc1cccc(C)c1OCc1cc(C(=O)N2CCN(c3ccccc3)CC2C)no1 (stereo not shown),7.3%
18,O=C(Nc1ccccc1N1CCCC1)c1cc(Cl)ccc1Cl,-2.72%
19,Cc1cc(Cl)ccc1OCC(=O)NCCCn1ccnc1,-29.8%
20,Cc1ccc2cc3cc(C(=O)NCCCN4CCCC4)oc3nc2c1,-15.5%
21,CCN(CC(=O)Nc1c(F)cccc1F)C(=O)CCCNC(=O)c1ccc(Cl)cc1,-7.06%
22,CC(=O)Nc1ccc(S(=O)(=O)Nc2nc3ccccc3nc2Nc2ccccc2)cc1,10.3%
23,O=C1NC(=O)C(CCc2ccncc2)(CCc2ccncc2)C(=O)N1Cc1ccccc1,-72.5%
24,COc1cccc(NC(=S)NCCCN2CCOCC2)c1,16.7%
25,O=C(CSc1ncccn1)Nc1ccc(S(=O)(=O)N2CCCCC2)cc1,-12.9%
26,CCc1nn(CCCN2CCN(c3cccc(Cl)c3)CC2)c(=O)n1CCOc1ccccc1,-63.2%

row,Structure (SMILES),"hERG current change (%, negative = inhibition) at 10uM"
1,CC(C)C[C@H](NC(=O)c1nc[nH]c1C(=O)N[C@@H](CC(C)C)C(=O)OCc1ccccc1)C(=O)OCc1ccccc1,16.2%
2,CC(=O)Nc1ccc(S(=O)(=O)N2CCC(C(=O)NCc3ccco3)CC2)cc1,0.324%
3,O=C(Oc1ccc(N2C(=O)C3C4CCC(C4)C3C2=O)cc1)c1ccco1 (stereo not shown),13.2%
4,CC1CCN(C(=S)Nc2ccc3nc4n(c(=O)c3c2)CCCCC4)CC1,-55.2%
5,COc1ccc(-n2ncc3c2CC(C)(C)CC3NC(=O)CCC2=NNC(=O)CC2)cc1 (stereo not shown),15.8%
6,O=S1(=O)[C@H]2C[C@@H]3C=C[C@@]2(CN1Cc1ccc(F)cc1)O3,-25.2%
7,CCOc1ccccc1Cn1c(=O)sc2ccccc21,7.43%
8,O=S1(=O)N=C(N(CCO)/N=C/c2ccc(Br)cc2)c2ccccc21,15%
9,CCN(CC(=O)NCc1ccc(F)cc1)C(=O)/C=C/c1ccc(OC)cc1,-48%
10,CCOc1ccc2nc(C)cc(Nc3cccc([N+](=O)[O-])c3)c2c1.Cl,-30.4%
11,O=c1cc[nH]c2c(C(F)(F)F)cccc12,-0.945%
12,CCOC(=O)Nc1ccc2nc3n(c(=O)c2c1)CCCCC3,7.45%
13,CC(=O)c1ccccc1NC(=O)C1CCCN(C(=O)c2ccc(Cl)cc2)C1 (stereo not shown),-25.6%
14,O=C(OCC(=O)N1CCN(c2ccccc2)CC1)c1cccc([N+](=O)[O-])c1,-28.2%
15,NC(=O)C1CCN(c2oc(-c3ccc(F)cc3)nc2S(=O)(=O)c2ccccc2)CC1,-17.4%
16,OCCC1CN(Cc2ccc(Oc3ncccn3)cc2)CCN1CCc1ccccc1 (stereo not shown),-55.2%
17,Nc1c(-c2ccccc2Cl)cnn1-c1cccc([N+](=O)[O-])c1,-49.4%
18,c1cncc(N=c2scc(-c3cccc4ccccc34)n2CCCn2ccnc2)c1,-56.5%
19,O=C(NCc1ccccc1)N1CCC(CO)(CCc2ccccc2)CC1,-38%
20,CC[N+](CC)(CC#CCO)CC#Cc1ccccc1.[Br-],33.7%
21,CCOc1cc2c(C#N)c(N3CCNCC3)nc(N)c2c(N)n1,5.41%
22,O=C(CCc1nnc(CCCCc2ccccc2)o1)N1CCN(CCO)CC1,-0.0459%
23,O=C(Nc1ccnn1C1CCN(CCCc2ccccc2)CC1)c1ccccc1,-80.8%
24,Cc1ccc(C(=O)N/C(=C\c2ccc(-c3ccc(Cl)cc3)o2)C(=O)NCCCN(C)C)cc1,-85%
25,Cc1onc(-c2ccccc2)c1C(=O)N1CCN(S(=O)(=O)c2ccccc2Br)CC1,-1.99%
26,CN(C)CCCN(C(=O)c1cc(Cl)sc1Cl)c1nc2cc3c(cc2s1)OCO3.Cl,-41.9%

# — article PMC4336329 (PLoS ONE, 2015)
